The list is not random: actives were taken first. Their share in the collection is about 10%.
VP16 counter = Gal4-VP16 reporter inhibition counter-screen; Drosophila S2 Gal4-VP16 UAS-luciferase, luminescence, 20 h; Potency, µM (top dose mostly 53.6 µM), inactives show at the highest dose activity, negative = inhibition, most hits filed as inhibitors; 310,000 compounds, 3.5% hits; AID 2546;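 further: Gal4-VP16 expression switched on by copper sulfate through the metallothionein promoter; on the % scale 0 is the no-effect control and ±100 the full control effect; nearly all actives have a fitted effect of over 50% in size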
RORg inh = ROR gamma (mouse) transcription inhibition; P51450; Drosophila S2 Gal4-RORgamma UAS-luciferase reporter, 20 h; Potency, µM (top dose mostly 53.6 µM), inactives show top-dose activity change, negative = inhibition, most hits filed as inhibitors; 310,000 compounds, 5.4% hits; further: on the % scale 0 is the no-effect control and ±100 the full control effect; nearly all actives have a fitted effect of over 60% in size
Target sequence (P51450 whole entry, looked up, the tested form may be a part): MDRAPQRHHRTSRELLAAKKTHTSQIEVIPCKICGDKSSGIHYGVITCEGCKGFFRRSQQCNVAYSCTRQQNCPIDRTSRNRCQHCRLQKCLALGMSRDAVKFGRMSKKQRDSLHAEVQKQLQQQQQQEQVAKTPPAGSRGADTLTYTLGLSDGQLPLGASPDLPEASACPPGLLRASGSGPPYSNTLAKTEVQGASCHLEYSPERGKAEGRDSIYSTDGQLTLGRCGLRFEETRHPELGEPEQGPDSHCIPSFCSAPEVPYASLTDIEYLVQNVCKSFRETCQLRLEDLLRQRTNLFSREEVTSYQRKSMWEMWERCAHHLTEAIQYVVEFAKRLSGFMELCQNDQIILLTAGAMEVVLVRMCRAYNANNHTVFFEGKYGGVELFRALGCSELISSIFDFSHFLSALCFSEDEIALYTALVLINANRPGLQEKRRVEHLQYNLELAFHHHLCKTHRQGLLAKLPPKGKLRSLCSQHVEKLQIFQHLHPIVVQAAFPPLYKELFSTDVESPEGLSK
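ROR gamma transcriptional activity was tracked as Gal4-UAS luciferase output in stably transfected Drosophila Schneider cells, with compound added 1 hr before 700 uM copper sulfate induction and a 20 hr ambient-temperature incubation.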
MCF10A rereplic = DNA re-replication induction in MCF 10a cells | MCF 10A DNA re-replication, Hoechst nuclear intensity, 48 h | Potency, µM (titrated, usually from 46.1 µM), inactives show at the top dose activity, positive = re-replication, most hits filed as activators | 350,000 compounds, 2.9% hits; further: % of control where 0% means no effect; nearly all actives have a fitted effect of over 50% in size
ELG1 DNA repair = inhibitors of ELG1-dependent DNA repair in HEK293T cells; HEK293T ELG1-luciferase reporter, luminescence, 16 h; DNA damage induced by 5-fluorouridine; Potency, µM (doses to about 46.1 µM), without a hit: at the highest dose activity change, negative = inhibition, hits mostly inhibitors; 330,000 compounds, 2.3% hits; further: on the % scale 0 is the no-effect control and ±100 the full control effect; nearly all actives have a fitted effect of over 55% in size
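5-Fluorouridine DNA damage + compound/DMSO, 2,000 cells/well, 16 h, 37 °C/5% CO2. ONE-Glo, 30 min RT, luminescence. Readout = decrease in reporter signal.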
SW480 rerep = induces DNA re-replication in SW480 colon adenocarcinoma cells; 340,000 compounds, 1.8% hits; Potency, µM (top dose mostly 46.1 µM), inactives show at the top dose re-replication activation, usual class: activators; SW480 DNA re-replication, Hoechst DNA content imaging, 48 h; further: % of control where 0% means no effect; nearly all actives have a fitted effect of over 55% in size
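First, 250 cells per well were seeded. Next, compound or vehicle (23 nL) was pinned in, plates sat 48 hr at 37 C. Finally Hoechst was added for 40 min before fluorescence scanning.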
Numbers without * were called inactive; [ ] = another dose, or the depositor's remark. The call rests on the fitted dose curve; in most records, active means well fitted curve in the direction sought with a large enough effect; inconclusive means small, poorly fitted or top-dose-only effect, or another doubt; inactive means no such curve, though single readings can be large; an effect the other way counts as inactive or inconclusive. Potency means the concentration at half of the fitted maximal effect.

What do the screens show for `CC(=O)Oc1c(Br)cc(N(C(C)=O)S(=O)(=O)c2ccccc2)c2ccccc12`?
VP16 counter: inconclusive; RORg inh: 3.9%[1.91 µM]; MCF10A rereplic: 16.4µM*; ELG1 DNA repair: 23.1µM*; SW480 rerep: inconclusive

How did O=C(COC(=O)c1ccc2c(c1[N+](=O)[O-])C(=O)c1ccccc1C2=O)NC1CC1 do in these assays?
VP16 counter: 17.8µM*; RORg inh: inconclusive; MCF10A rereplic: inconclusive; ELG1 DNA repair: 3.2%; SW480 rerep: inconclusive

What do the screens show for `CCc1ccc(/C=N/n2c(C3CCCCC3)n[nH]c2=S)cc1`?
VP16 counter: 8.91µM*; RORg inh: 3.55µM*; MCF10A rereplic: inconclusive; ELG1 DNA repair: -1.5%; SW480 rerep: 24.3%

How did C=C(C)C(=O)Nc1cccc(C2=NOC3(C2)C[C@H](C(N)=O)N(C(=O)COc2ccc(Cl)cc2)C3)c1 (stereo not given in full) do in these assays?
VP16 counter: 4.6%; RORg inh: 28.2%; MCF10A rereplic: -6.1%; ELG1 DNA repair: inconclusive; SW480 rerep: 2.1%

What do the screens show for `O=C(CNc1ccc(Br)cc1)NNC1=NCCC1`?
VP16 counter: 7.08µM*; RORg inh: 5.62µM*; MCF10A rereplic: inconclusive; ELG1 DNA repair: 0.6%; SW480 rerep: -5.2%

Results for Fc1ccccc1-c1nc2nc3ccccc3nc2n1CC1CCCO1 (stereo not given) ?
VP16 counter: -1.8%; RORg inh: 4.2%; MCF10A rereplic: 20.1%; ELG1 DNA repair: 2.4%; SW480 rerep: 2.6%

What do the screens show for `Cc1cccc(-n2c(C)nc3c(cnn3-c3ccc(F)cc3)c2=O)c1`?
VP16 counter: 7.08µM*; RORg inh: -39.3%; MCF10A rereplic: 0.4%; ELG1 DNA repair: inconclusive; SW480 rerep: -0.2%[9.22 µM]

How did CN(C)S(=O)(=O)c1cccc(NC(=O)c2cc(-c3cccs3)nn2-c2cccc(Cl)c2)c1 do in these assays?
VP16 counter: 3.9%; RORg inh: 21.7%; MCF10A rereplic: -8.9%; ELG1 DNA repair: 11.6µM*; SW480 rerep: -17.9%

What do the screens show for `Cc1ccc(C(C)(C)C)c(SCC(=O)Nc2nnc(C)s2)c1`?
VP16 counter: -17.3%; RORg inh: 7.08µM*; MCF10A rereplic: -1.3%; ELG1 DNA repair: 2.9%; SW480 rerep: -9.5%

How did COc1ccc(CC(=O)N(Cc2ccccc2)c2ccc(C)cc2)cc1OC do in these assays?
VP16 counter: -8.2%; RORg inh: -1.0%; MCF10A rereplic: 14.2%; ELG1 DNA repair: 29.9%; SW480 rerep: -1.8%

What do the screens show for `O=C(Nc1ccccn1)c1ccc2ccccc2n1`?
VP16 counter: inconclusive; RORg inh: 10µM*; MCF10A rereplic: 5.2%; ELG1 DNA repair: inconclusive; SW480 rerep: -0.8%[9.22 µM]

Results for O=C(O)c1cccc(CSc2nnc(COc3ccccc3)o2)c1 ?
VP16 counter: inconclusive; RORg inh: -31.3%; MCF10A rereplic: 0.3%; ELG1 DNA repair: 25.6%; SW480 rerep: -9.7%

Results for O=S1(=O)CC(O)C(N=Nc2c(O)n(Cc3ccccc3)c3ccccc23)C1 (stereo not given) ?
VP16 counter: 0.7%; RORg inh: 6.1%; MCF10A rereplic: -1.9%; ELG1 DNA repair: 0.0%; SW480 rerep: inconclusive

What do the screens show for `O=C(NCc1ccccc1)c1ccc(S(=O)(=O)N2CCCc3ccccc32)cc1`?
VP16 counter: -6.3%; RORg inh: inconclusive; MCF10A rereplic: inconclusive; ELG1 DNA repair: -16.6%; SW480 rerep: -3.2%

How did Cc1ccccc1OCc1nnc2c3cnn(C)c3ncn12 do in these assays?
VP16 counter: -8.1%; RORg inh: 18.5%; MCF10A rereplic: 7.6%; ELG1 DNA repair: inconclusive; SW480 rerep: -5.6%

What do the screens show for `Cc1nc(NC(=O)c2ccccc2)sc1-c1csc(NCc2ccco2)n1`?
VP16 counter: inconclusive; RORg inh: 20µM*; MCF10A rereplic: -4.4%; ELG1 DNA repair: 14.6µM*; SW480 rerep: -2.2%

What do the screens show for `O=S(=O)(c1ccc(N2CCOCC2)c(Cl)c1)N1CCOCC1`?
VP16 counter: 27.4%; RORg inh: inconclusive; MCF10A rereplic: inconclusive; ELG1 DNA repair: 1.8%; SW480 rerep: 4.5%

Results for S=C(NCCc1ccccc1)Nc1ccc(Br)cc1 ?
VP16 counter: inconclusive; RORg inh: 5.01µM*; MCF10A rereplic: inconclusive; ELG1 DNA repair: inconclusive; SW480 rerep: -1.9%

Screening results from PubChem.
